Laboratory results from PubChem BioAssay AID588436 (Broad Institute, 2011).
Out of some 350,000 compounds screened, about 550 (0.16%) were called active. This is one part of a sample in which actives are shown more often than they occur. Unmarked numbers belong to inactive results. No stated cut-off is given here; in the data, active means activation mostly above about 9.7% (no sharp cut-off); inconclusive means no clear call, values can overlap the other calls; inactive means mostly below about 3.7%.

Experiment: induces V. cholerae light production without autoinducers, primary screen, BH1578 luxS cqsA deficient, single point (AID 588436)
Settings: V. cholerae BH1578 lux reporter, luminescence, 6 h, at 18.7 µM; hits give high values

Structure (SMILES) | activation
O=C(NCc1cccs1)c1ccc(CS(=O)Cc2ccccc2Cl)o1 (stereo unspecified) | -3.95%
CC1CN(C(=O)CN2C(=O)NC(C)(c3ccccc3)C2=O)CC(C)O1 (stereo unspecified) | inactive
COc1ccc(CNC(=O)C(c2ccc(O)cc2)N(Cc2ccco2)C(=O)c2snc(C(N)=O)c2N)cc1 (stereo unspecified) | 0.29%
Cc1c(C(=O)O)nnn1-c1nonc1N | 1.08%
COc1ccc(CNc2nnnn2C)cc1 | 25.8% (active)
COc1ccc(Cl)cc1NC(=O)COC(=O)c1ccc(Br)o1 | 78.5% (active)
Cc1nc(-c2ccccc2)cn2c1nc1ccccc12 | inactive
O=C(COC(=O)CNC(=O)C1CCCCC1)NCc1ccccc1 | inactive
Cc1noc(C)c1S(=O)(=O)N(C)Cc1ccccc1 | inactive
O=C(c1ccc(F)cc1)N1CCC(C(=O)N2CCN(S(=O)(=O)c3ccccc3Br)CC2)CC1 | inactive
O=C(Cc1ccc2c(c1)CCCC2)Nc1ccccc1Cl | 159% (active)
O=C(O)c1cc(S(=O)(=O)Nc2ccc3cn[nH]c3c2)ccc1Br | -0.342%
COc1ccccc1CN1CCN(C(=O)Cc2ccccc2)CC1 | inactive
CC(=O)c1ccc(Cc2ncc(C(F)(F)F)cc2Cl)s1 | inactive
CCCn1nnnc1NCc1ccc(OC)cc1 | 495% (active)
COc1ccc(N2C(=O)NC(NS(=O)(=O)c3ccc(Cl)cc3)(C(F)(F)F)C2=O)cc1 (stereo unspecified) | 0.575%
Cc1cccc(CN2CCC(n3nccc3NC(=O)c3ccccc3C)CC2)n1 | -0.82%
CCOP(=O)(OCC)C(Nc1cccc(C)c1)c1ccc(F)cc1 (stereo unspecified) | -0.244%
CCC1CCCCN1C(=O)Nc1cccc(NC(=O)N2CCCCC2CC)c1 (stereo unspecified) | inactive
COc1cc(OC)cc(C(=O)Nc2ccc(-c3nc4ccccc4o3)c(O)c2)c1 | -1.79%
CC(=O)Cn1cnc2c(cnn2-c2ccccc2)c1=O | inactive
COC(=O)C1=C(C)N(c2ccc(C)cc2)/C(=C/c2ccc(O)cc2)C1=O | -0.588%
Cc1cc(-n2cnc(-c3cn(C)nc3C)n2)no1 | inactive
CN(CC(=O)NC1CCCCC1)S(=O)(=O)c1cccc2cccnc12 | -0.233%

Structure (SMILES) | activation
Cc1cccc(C)c1NC(=O)COC(=O)c1ccccc1O | -0.155%
Cc1cc(C)c(S(=O)(=O)N(C)CC(=O)NCC2CCCO2)c(C)c1 (stereo unspecified) | -0.212%
CCN(CC(=O)NCc1ccc(Cl)cc1)C(=O)c1c(C)noc1C | inactive
O=C(CN1CCCCCC1)Nc1ccc(Br)cc1[N+](=O)[O-] | 45.8% (active)
Cn1c(C(=O)O)ccc1S(=O)(=O)N(Cc1ccccc1)Cc1ccccc1 | inactive
COc1ccc2[nH]c(=O)c(CN(Cc3cccnc3)S(=O)(=O)c3ccccc3F)cc2c1 | 0.282%
O=C(Nc1ccc2oc(-c3ccccc3F)nc2c1)c1ccco1 | 0.203%
Cc1ccsc1C(=O)N[C@@H](C)c1nnc2ccccn12 | -5.76%
Cc1cccc(C(=O)OCC(=O)NCC(C)C)c1O | 302% (active)
CC(NC(=O)COC(=O)C1CCN(S(=O)(=O)c2ccccc2C(F)(F)F)CC1)c1ccccc1 (stereo unspecified) | -0.574%
CC(NCc1cccs1)C(=O)Nc1cc(Cl)cc(Cl)c1 (stereo unspecified) | -0.542%
OCCN1CCN(CCO)C1=S | -0.805%
COc1cc(N/C=C2\CC(=O)NC(C)=C2C#N)cc(OC)c1OC | -0.38%
O=C(O)CCCCCCCCc1cn(CN2C(=O)c3ccccc3C2=O)nn1 | -0.601%
CCNC(=S)Nc1ccc(OC(F)(F)F)cc1 | 20.7% (active)
COc1ccc(NC(=O)CN(C)C(=O)CC2CCCCC2)cc1 | -0.68%
CC(CCc1ccccc1)NCC(O)c1cccc([N+](=O)[O-])c1 (stereo unspecified) | -0.322%
CCCc1nc2ccccc2c(C(=O)OCc2nnc(-c3cc(OC)c(OC)c(OC)c3)o2)c1CC | -0.28%
CC(=O)OCCN(CCCn1c(-c2ccncc2)nc2ccccc21)c1nc(-c2ccc(C)cc2)cs1 | -0.447%
CCC(=O)c1c[nH]c(C(=O)NCC2CCCO2)c1 (stereo unspecified) | -0.144%
CN(C)c1ccc(CNC23CN4CN(CN(C4)C2)C3)cc1 | 54% (active)
COc1ccc(-c2coc3c(C(=O)NC(C)C)cccc23)c(C)c1 | -0.54%
CCn1c2c(c3ccc(OC)cc31)CCCC2=O | inactive
CCc1nc2c(OCCOc3ccccc3)cccn2c1N(C=O)Cc1ccc(OC)cc1 | 4.55%

Structure (SMILES) | activation
CCN1CN(Cc2ccccc2)CNC1=S | inactive
Cc1cc(C)c(C#N)c(SCC(=O)NN2CC(=O)N(c3ccccc3F)CC2=O)n1 | 2.85%
COC(=O)c1c(C(=O)OC)c2n(c1C)CCS2 | -0.577%
O=C(c1cccs1)n1nc(NCc2ccccc2)nc1NCc1ccccc1 | -0.325%
CC(C)n1ncc2c(C(=O)N3CCN(Cc4cccs4)CC3)cc(C3CC3)nc21 | -0.459%
CSc1ccc(S(=O)(=O)NCc2ccc(Cl)cc2)cc1 | -1.22%
CC(C)(C)c1ccc(/C=C2\Oc3c(ccc(O)c3CN3CCN(CCO)CC3)C2=O)cc1 | -0.166%
O=C(CN1CCCCCC1)Nc1ccc(Br)cc1Br | -7.69%
COc1ccc(N(CC(=O)NC2CCCCC2)C(=O)CNC(=O)c2ccco2)c(OC)c1 | 16.7% (active)
COC(=O)C1=C(C)N=C2SC(C)C(=O)N2C1/C=C/c1ccccc1 (stereo unspecified) | inactive
CCOc1ccc(Oc2nc(C)cc(OC)n2)nn1 | -0.469%
Cc1ccc(C(=O)Cc2nnc(C)s2)cc1 | -0.621%
CN(C)c1ccc(CSc2ccccc2)cc1 | inactive
O=C(COc1coc(CN2CCN(c3ccccc3F)CC2)cc1=O)N1CCc2ccccc21 | -0.376%
COc1ccc2[nH]c(=O)c(CN(CC3CCCO3)C(=O)Nc3ccccc3)cc2c1 (stereo unspecified) | -0.239%
O=C(NC1CCN(C(=S)NCc2ccco2)CC1)c1ccc(F)cc1 | inactive
CCc1cccc2c(=O)c(C(=O)NCCCOC)c[nH]c12 | inactive
CCCC(=O)Nc1ccc2c(c1)nc1n2CCSC1 | -5%
CC(C)Cc1ccc(S(=O)(=O)N2CCN(C(=O)c3ccco3)CC2)cc1 | -6.25%
Cc1nc(-c2ccc(Cl)cc2)sc1C(=O)CBr | -3.57%
Cc1ccc(C(=O)N/N=C/c2sc(=O)n(Cc3cccc(C(=O)O)c3)c2Cl)cc1 | 0.645%
Cc1ncoc1C(=O)NCCC(c1ccccc1)c1ccccc1 | inactive
O=C(C1CC(=O)N(c2ccc(F)cc2)C1)N1CCN(c2ccccc2)CC1 (stereo unspecified) | -0.28%
O=C(Cc1ccc([N+](=O)[O-])cc1)Nc1ccc(C(=O)N2CCOCC2)cc1 | inactive

Structure (SMILES) | activation
Cc1ccc(S(=O)(=O)NNC(=O)/C=C/c2cccc(F)c2)cc1 | inactive
CC(=O)Nc1ccc(Oc2ccc3c(c2)C(=O)NC3=O)cc1 | 0.165%
C=CCn1cc(-c2cccc(C(F)(F)F)c2)cc(C#N)c1=O | -4.13%
Cc1cccc(C(=O)OCC(=O)NC(C)C2CC3CCC2C3)c1O (stereo unspecified) | inactive
OC[C@@H]1CN(Cc2cccs2)C[C@H](n2cnc3c(Nc4ccccc4)ncnc32)O1 | -0.66%
CCCc1ccc(C(=O)[C@@H]2[C@@H](C(C)=O)N3c4ccc(F)cc4C=C[C@@H]3[C@@]23C(=O)Nc2ccccc23)cc1 | -0.383%
CS(=O)(=O)N1CCCC(C(=O)Nc2ccccc2C(F)(F)F)C1 (stereo unspecified) | -3.85%
Cc1nn(C)c(C)c1S(=O)(=O)N1CCC(CO)(Cc2ccc(Cl)cc2)CC1 | -0.416%
Cc1ccc(-c2nc(CS(=O)(=O)CC(=O)NCc3ccc4c(c3)OCO4)c(C)o2)cc1 | -0.345%
Cc1ccc(SCC(=O)Nc2nncs2)cc1 | inactive
CCNC(=O)CCc1nc(-c2ccc(C(C)(C)C)cc2)no1 | inactive
O=S(=O)(NC1CCCCC1)c1ccc(F)c2ccccc12 | -0.148%
CC(C)c1ccc(NC(=O)CCN2C(=O)c3ccc([N+](=O)[O-])cc3C2=O)cc1 | -0.342%
NC(=O)C1CC=CCC1C(=O)OCC(Cl)=C(Cl)Cl (stereo unspecified) | -0.395%
NC(=O)c1nsc(C(=O)N(CC(=O)NCc2ccc(F)cc2)Cc2ccco2)c1N | 25% (active)
Cc1nonc1C1CCCN1Cc1nc(-c2ccc(F)cc2F)oc1C (stereo unspecified) | 2.27%
O=C(CN1CCC(O)(c2cccc(C(F)(F)F)c2)CC1)NCCc1ccccc1 | 277% (active)
Cc1ccsc1-c1nc(CSCC(=O)NCCN2CCCC2)c(C)o1 | -0.308%
CCCC(=O)n1nc(NCc2ccc(OC)cc2)nc1NCc1ccc(OC)cc1 | inactive
CCOC(=O)c1c(-c2cccc(N)c2)cn2ccccc12 | -1.18%
N#Cc1c(C(F)(F)F)cc(-c2ccccc2)nc1SCC(=O)N1CCOCC1 | -0.279%
CCC(=O)N1c2ccc(S(=O)(=O)NCc3ccco3)cc2CC1C (stereo unspecified) | -0.345%
COc1ccc(CNS(=O)(=O)c2ccc(NC(=O)N3CCCCC3)cc2)cc1 | inactive
CC(C)CNC(=O)COC(=O)/C=C/c1ccco1 | 180% (active)
